A short description of test [1]: qHTS assay to identify small molecule antagonists of the glucocorticoid receptor (GR) signaling pathway - cell viability counter screen (AID 720693). Also: nearly all actives have a fitted effect of over 55% in size. Also: potency is read from the fitted curve at half-maximal effect. Background: Quantitative high-throughput screening tests each substance at several concentrations.
A short description of test [2]: qHTS assay for identifying genotoxic compounds that show differential cytotoxicity against isogenic chicken DT40 cell lines with known DNA damage response pathways - wild type cell line (AID 743012). Also: nearly all actives have a fitted effect of over 60% in size. Also: potency is read from the fitted curve at half-maximal effect. Summed up:
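Viability by ATP luminescence (CellTiter-Glo, 30 min RT) after 40 h compound treatment at 37 C/5% CO2, using 300 parental DNA repair-proficient DT40 cells per well.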

Test [3] in a line: qHTS assay for identifying genotoxic compounds that show differential cytotoxicity against isogenic chicken DT40 cell lines with known DNA damage response pathways - Rev3 mutant cell line (AID 743014). Also: nearly all actives have a fitted effect of over 55% in size. Also: potency is read from the fitted curve at half-maximal effect.
The nature of test [4]: qHTS assay for identifying genotoxic compounds that show differential cytotoxicity against isogenic chicken DT40 cell lines with known DNA damage response pathways - Rad54/Ku70 mutant cell line (AID 743015). Also: nearly all actives have a fitted effect of over 60% in size. Also: potency is read from the fitted curve at half-maximal effect.
A short description of test [5]: qHTS assay to identify small molecule antagonists of the androgen receptor (AR) signaling pathway - cell viability counter screen (AID 743033; also: nearly all actives have a fitted effect of over 45% in size; also: potency is read from the fitted curve at half-maximal effect).
Test [6] addresses Androgen receptor (Homo sapiens) (UniProt P10275). Description: qHTS assay to identify small molecule antagonists of the androgen receptor (AR) signaling pathway (AID 743035; active = well fitted inhibition curve with a large enough effect in the signal ratio in the repeat runs, not every such curve was filed as active; the % refers to the signal ratio; also: potency is read from the fitted curve at half-maximal effect). Summed up: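 Antagonist mode: AR-bla HEK293 cells co-treated with test compounds and agonist R1881 for 16 h at 37C, 5% CO2. Beta-lactamase activity read as FRET fluorescence after 2 h room-temperature substrate loading.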

Test [7] shares this target. Briefly: qHTS assay to identify small molecule agonists of the androgen receptor (AR) signaling pathway (AID 743036; active = well fitted activation curve with a large enough effect in the signal ratio in the repeat runs, with a control signal flat, not every such curve was filed as active; the % refers to the signal ratio). Summed up:
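HEK293 cells stably carrying a UAS-driven beta-lactamase reporter (GeneBLAzer AR-UAS-bla-GripTite) were plated at 2,000 cells/well, rested 4 h at 37C, then exposed to compounds in DMSO for 16 h. LiveBLAzer B/G FRET substrate was added for 2 h at room temperature; fluorescence read.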

Test [8] is described as follows: qHTS assay to identify small molecule antagonists of the androgen receptor (AR) signaling pathway using the MDA cell line - cell viability counter screen (AID 743041; also: nearly all actives have a fitted effect of over 45% in size). Summed up: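 qHTS viability read-out; MDA-kb2 AR-luc; R1881-stimulated; 16 h exposure at 37C, 0% CO2; CellTiter-Fluor, 30 min; fluorescence intensity.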
Test [9] has as its target Androgen receptor (Homo sapiens) (UniProt P10275). Description: qHTS assay to identify small molecule antagonists of the androgen receptor (AR) signaling pathway using the MDA cell line (AID 743042; also: nearly all actives have a fitted effect of over 55% in size). Summed up: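 MDA-kb2 cells (human breast carcinoma, stably carrying an MMTV-luciferase reporter responsive to AR and GR) were plated at 3,000 cells/well and preincubated 5 hr at 37C, then given compound plus R1881 agonist for 16 h. ONE-Glo luminescence was read.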

Test [10] shares this target. Briefly: qHTS assay to identify small molecule agonists of the androgen receptor (AR) signaling pathway using the MDA cell line (AID 743040; also: nearly all actives have a fitted effect of over 20% in size). Summed up:
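Agonist activity is measured as luciferase luminescence in human MDA-kb2 cells whose MMTV reporter responds to both AR and GR. Compounds in DMSO incubate 16 h at 37C, 0% CO2, and ONE-Glo is read after 30 min.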

Values joined by “and” are separate entries in the source; they are usually repeats but may differ in a detail not shown here. Equal values may be shown once. Inconclusive results are not listed. More than one record can exist for a structure, and the calls need not agree. Active and inactive are the calls of the source. Unless noted, calls follow the shape of the dose curve; as a rule, active = well fitted curve in the direction sought with a large enough effect in the repeat runs; inconclusive = weak or mixed curves; inactive = no such curve, though single readings can be large; an effect the other way counts as inactive or inconclusive.

Chain of Androgen receptor (Homo sapiens) (P10275 whole entry, looked up): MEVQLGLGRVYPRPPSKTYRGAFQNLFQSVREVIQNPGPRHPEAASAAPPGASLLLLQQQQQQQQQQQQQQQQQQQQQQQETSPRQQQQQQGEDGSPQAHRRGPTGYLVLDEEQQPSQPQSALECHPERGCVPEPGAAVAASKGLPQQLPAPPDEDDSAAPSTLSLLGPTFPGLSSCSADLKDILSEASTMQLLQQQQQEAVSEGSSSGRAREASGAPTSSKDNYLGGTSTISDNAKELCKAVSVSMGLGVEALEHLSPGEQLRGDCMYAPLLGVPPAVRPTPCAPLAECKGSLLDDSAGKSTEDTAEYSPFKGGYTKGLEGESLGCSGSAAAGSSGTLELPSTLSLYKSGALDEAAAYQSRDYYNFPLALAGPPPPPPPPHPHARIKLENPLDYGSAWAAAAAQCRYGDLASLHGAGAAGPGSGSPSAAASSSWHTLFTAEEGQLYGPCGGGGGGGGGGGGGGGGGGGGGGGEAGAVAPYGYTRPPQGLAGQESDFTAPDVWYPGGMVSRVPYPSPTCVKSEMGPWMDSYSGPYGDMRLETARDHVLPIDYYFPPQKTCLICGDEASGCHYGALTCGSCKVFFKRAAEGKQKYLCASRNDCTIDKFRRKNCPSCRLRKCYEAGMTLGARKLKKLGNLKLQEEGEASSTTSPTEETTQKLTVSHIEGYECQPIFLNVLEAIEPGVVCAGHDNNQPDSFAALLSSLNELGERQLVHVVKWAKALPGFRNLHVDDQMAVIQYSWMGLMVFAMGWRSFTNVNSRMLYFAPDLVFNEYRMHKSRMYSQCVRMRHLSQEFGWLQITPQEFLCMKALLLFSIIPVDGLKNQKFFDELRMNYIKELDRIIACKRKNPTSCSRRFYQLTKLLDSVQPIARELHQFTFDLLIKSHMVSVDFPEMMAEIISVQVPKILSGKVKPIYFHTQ

As for `CC[C@@]1([C@@H]2O[C@@H]([C@H]3O[C@@](O)(CO)[C@H](C)C[C@@H]3C)C[C@@H]2C)CC[C@H]([C@]2(C)CC[C@]3(C[C@H](O)[C@@H](C)[C@@H]([C@@H](C)[C@@H](OC)[C@H](C)C(=O)O)O3)O2)O1` (stereo in doubt), the Potency result in test [1] was “inactive”. The Potency in [2] is 473 nM (active) and 531 nM (active); in test [3] it was 376 nM (active) and 531 nM (active); in test [4] it was 531 nM (active) and 596 nM (active).
On to `CC1(C)CCC(NC(=O)[C@@H](N)CCC(=O)O)CC1`, for which the Potency entry in test [1], in [2], in test [3], in test [4], in test [5] and in test [6] was “inactive” throughout. Moreover, the Potency entry in [7], in test [8] and in test [9] was “inactive” in each case.
For `Cc1cc(-c2ccc(N=Nc3ccc4c(S(=O)(=O)O)cc(S(=O)(=O)O)c(N)c4c3O)c(C)c2)ccc1N=Nc1ccc2c(S(=O)(=O)O)cc(S(=O)(=O)O)c(N)c2c1O`, the Potency result in test [1] and in test [5] was “inactive” in each case. Besides, the Potency in test [2] was 23.7 µM (active); in test [3], 23.7 µM (active); in test [4], 11.9 µM (active) and 23.7 µM (active).
On to `CCC[C@@H]1C[C@@H](C(=O)N[C@@H]([C@H]2O[C@H](SC)[C@H](OP(=O)(O)O)[C@@H](O)[C@H]2O)[C@H](C)Cl)N(C)C1`, for which the Potency entry in test [1], in test [2], in test [3], in test [4], in [5] and in test [6] was “inactive” throughout. Moreover, the Potency entry in test [7], in test [8] and in test [9] was “inactive” throughout.
Regarding `Cc1cc(CC(C)CC(C)(C)C)n(O)c(=O)c1` (stereo not given) (tested in a mixture with another compound), the Potency in test [1] was 15.1 µM (active); in test [2], 11.9 µM (active); in test [3], 11.9 µM (active); in [4], 13.3 µM (active). The Potency entry in [5] is “inactive”.
On to `CN(C)CCc1c[nH]c2ccc(Cn3cncn3)cc12`, for which the Potency entry in test [1], in [2], in test [3], in test [4], in test [5] and in test [6] was “inactive” in each case. In addition, the Potency entry in test [7], in test [8] and in [9] was “inactive” throughout.
As to `C[C@@H]1C(=O)NC2=Nc3cccc(Cl)c3CN21`, the Potency result in test [1], in test [2], in test [3], in test [4], in test [5] and in test [6] was “inactive” each time. Moreover, the Potency entry in test [7], in test [8] and in [9] was “inactive” each time.
In the case of `CCOc1cc(CC(=O)N[C@@H](CC(C)C)c2ccccc2N2CCCCC2)ccc1C(=O)O`, the Potency result in [1], in test [2], in test [3], in test [4], in test [5] and in test [6] was “inactive” in each case. Also, the Potency result in test [7], in test [8] and in [9] was “inactive” throughout.
`CC1=C(/C=C/C(C)=C/C=C/C(C)=C/C=C/C=C(C)/C=C/C=C(C)/C=C/C2=C(C)CCCC2(C)C)C(C)(C)CCC1`: the Potency result in [1], in test [2], in test [3], in test [4], in [5] and in test [6] was “inactive” in each case. Also, the Potency entry in test [7], in [10], in test [8] and in [9] was “inactive” each time.
As for `CC1(C)C[C@@H]1C(=O)N/C(=C\CCCCSC[C@H](N)C(=O)O)C(=O)O`, the Potency result in test [1], in [2], in [3], in test [4], in test [5] and in test [6] was “inactive” in each case. Moreover, the Potency entry in [7], in [10], in test [8] and in [9] was “inactive” each time.
`CC[C@H]1OC(=O)[C@H](C)C(=O)[C@H](C)[C@@H](O[C@@H]2O[C@H](C)C[C@H](N(C)C)[C@H]2O)[C@](C)(OC)C[C@@H](C)C(=O)[C@H](C)[C@H]2N(CCCCn3cnc(-c4cccnc4)c3)C(=O)O[C@]12C`: the Potency result in test [1] and in test [5] was “inactive” throughout. Besides, the Potency in test [2] was 4.22 µM (active); in [3], 5.96 µM (active) and inactive; in [4], 6.68 µM (active).
Consider `CN1CCN(CCCN2c3ccccc3Sc3ccc(Cl)cc32)CC1`, for which the Potency in test [1] is 23.9 µM (active); in test [2], 5.96 µM (active); in test [3], 7.5 µM (active); in test [4] it was 8.41 µM (active); in [5], 23.9 µM (active).
`NCCCC[C@H](NC(=O)[C@@H]1CCCN1C(=O)[C@@H]1CSSC[C@H](N)C(=O)N[C@@H](Cc2ccc(O)cc2)C(=O)N[C@@H](Cc2ccccc2)C(=O)N[C@@H](CCC(N)=O)C(=O)N[C@@H](CC(N)=O)C(=O)N1)C(=O)NCC(N)=O`: the Potency result in test [1], in [2], in test [3], in test [4], in test [5] and in test [6] was “inactive” each time. The Potency entry in test [7], in test [10], in test [8] and in [9] was “inactive” in each case.
Regarding `CC(C)NCC1CCc2cc(CO)c([N+](=O)[O-])cc2N1` (stereo not given), the Potency result in test [1], in test [2], in [3], in [4], in test [5] and in [6] was “inactive” throughout. Besides, the Potency entry in test [7], in test [8] and in test [9] was “inactive” in each case.
`C[N+]1(CCCCC[N+]2(C)CCCC2)CCCC1`: the Potency entry in test [1], in test [2], in test [3], in test [4], in [5] and in test [6] was “inactive” throughout. The Potency result in [7], in [10], in test [8] and in test [9] was “inactive” in each case.
As for `O=C(O)Cc1nn(Cc2ccc(Br)cc2F)c(=O)c2ccccc12`, the Potency result in [1], in [2], in [3], in [4], in [5] and in test [6] was “inactive” in each case. Moreover, the Potency result in [7], in test [8] and in [9] was “inactive” in each case.
Regarding `O=C(O)C[C@H](O)C[C@H](O)/C=C/c1c(C2CC2)nc2ccccc2c1-c1ccc(F)cc1`, the Potency entry in test [1], in test [5], in test [7], in [8] and in [9] was “inactive” each time. Also, the Potency in test [2] was 0.531 µM (active); in test [3], 0.0944 µM (active); in test [4], 1.68 µM (active); in test [6], 1.69 µM (active).
Turning to `CCOC(=O)[C@H](CCc1ccccc1)N[C@@H](C)C(=O)N1[C@H](C(=O)O)C[C@H]2CCCC[C@@H]21`, the Potency result in test [1], in [2], in [3], in test [4], in [5] and in test [6] was “inactive” each time. Moreover, the Potency result in test [7], in [8] and in [9] was “inactive” each time.

The record behind these values is PubChem BioAssay (Tox21).
